Molecules are shown by their SMILES. For some assays here: Potency and affinity values are given separately. Active and inactive are the calls of the source.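 The calls were made as follows, unless noted: active = hit in primary screen, with calcium signal over 5 SD above buffer well mean in both duplicates; inactive = the rest.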

Here are results for six compounds from PubChem BioAssay.

Test [1] concerns TRPC4 beta (transient receptor potential cation channel C4), mouse. The test can be described thus: activators of mouse TRPC4 channel, confirmation, cell-based, Fluo4 calcium, HEK293 TRPC4beta/mu-opioid, duplicates, 10 µM (AID 2426;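 active = fluorescence ratio normalized to control raised more than 50% in primary screen plus both repeat runs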;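 also: percent rise of integrated ratio over buffer wells lacking compound which define 0%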). The following applies: Fluo4 calcium fluorescence, at 10 µM; active compounds read high.
Test [2] deals with transient receptor potential cation channel C4 beta (TRPC4), mouse. Kind of test: activators of mouse TRPC4 channel, confirmation, cell-based, second round, Fluo4, HEK293 TRPC4beta/mu-opioid, 1 µM (AID 2461;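 active = primary screen active and over 50% activation in each of two duplicate runs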;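 as to activation: 0% = wells without test compound as baseline of integrated fluorescence ratio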). As to conditions: Fluo4 calcium fluorescence, at 1 µM; active compounds read high.
For test [3], the system named is TRPC4 (transient receptor potential cation channel C4 beta), mouse. Kind of test: positive allosteric modulators of mouse TRPC4, confirmation, cell-based, second round, Fluo-4, HEK293 TRPC4beta/mu-opioid, 1 µM (AID 2554;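 active = primary screen hit whose fluorescence ratio, in both repeats, exceeds the weak agonist control mean by 3 SD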). As to conditions: DAMGO EC20, Fluo-4 calcium flux, at 1 µM; active compounds read high. (A change in cytosolic calcium serves as a functional read-out for many receptors and channels.)

Test [4] concerns TRPC4 beta (transient receptor potential cation channel C4), mouse. Kind of test: positive allosteric modulators of mouse TRPC4, confirmation, cell-based, Fluo-4, HEK293 TRPC4beta/mu-opioid (AID 2555;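 active = primary screen hit whose calcium fluorescence ratio, in both repeats, exceeds the weak agonist control mean by 3 SD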). As to conditions: DAMGO EC20, Fluo-4 calcium flux, at 10 µM; active compounds read high.
Test [5] has as its target Short transient receptor potential channel 4 (Mus musculus) (UniProt Q9QUQ5). The test can be described thus: inhibitors of mouse TRPC4 channel, confirmation, cell-based, Fluo4, HEK293 TRPC4beta/mu-opioid (AID 2636;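 active = calcium signal cut by more than 3 SD below the full-agonist control yet still positive, in both repeats and the earlier primary screen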). As to conditions: DAMGO, Fluo4 calcium flux, at 10 µM; active compounds read high.
For test [6] the target is unchanged. Kind of test: inhibitors of mouse TRPC4 channel, confirmation, cell-based, second round, Fluo4, HEK293 TRPC4beta/mu-opioid, 1 µM (AID 2637;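 active = calcium signal ratio cut to more than 3 SD under the fully stimulated control mean yet still positive, in both repeats and the primary screen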). As to conditions: Fluo4 calcium flux, DAMGO, at 1 µM; active compounds read high.
For test [7] the target is unchanged. The test can be described thus: TRPC4 positive allosteric modulators, dose response, cell-based, HEK293 TRPC4/mu-opioid, Fluo-4 calcium, EC20 DAMGO (AID 434941;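 active = earlier screen potentiator hit that boosts the TRPC4 ion channel at some dose, with a dose response; inactive = no potentiation, no dose response, or not a prior hit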;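 also: calcium entry triggered by an EC20 dose of DAMGO at the co-expressed mu-opioid receptor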).
Test [8] has the same target. The test can be described thus: mouse TRPC4 channel inhibitors, dose response, cell-based, HEK293 TRPC4/mu-opioid, Fluo-4 calcium (AID 434942;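 active = primary screen inhibitor hit that blocks the TRPC4 channel at some tested dose, yielding a dose curve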).
The target in test [9] is Short transient receptor potential channel 6 (Mus musculus) (UniProt Q61143). The test can be described thus: inhibition of mouse TRPC6 channel, confirmation, selectivity assay for TRPC4 inhibitor project, cell-based, HEK293, membrane potential dye, duplicate (AID 434948;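 active = active in primary screen and both duplicates, each dropping signal beyond three positive-control SD with fluorescence still positive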). As to conditions: HEK293 TRPC6, membrane potential dye fluorescence, at 10 µM, stimulated with maximal-effect acetylcholine; active compounds read high.

Test [10] has the same target. Kind of test: activation of mouse TRPC6 channel, confirmation, selectivity assay for TRPC4 activator project, cell-based, HEK293, membrane potential dye, duplicate (AID 434950;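 active = membrane potential signal rise above negative control mean plus 3 SD in both duplicates, also active in the earlier TRPC4 screen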;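 as to activation: 0% = buffer only wells and 100% = acetylcholine maximal-effect wells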). The following applies: HEK293 TRPC6, membrane potential fluorescence, at 10 µM; active compounds read high.
The target is the same in test [11]. The test can be described thus: TRPC6 potentiation by TRPC4 potentiator hits, confirmation, selectivity assay for TRPC4 potentiator project, HEK293 cells, membrane potential dye, duplicate (AID 434952;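 active = compound raising the membrane signal above positive-control mean plus 3 SD in both repeats, and a primary screen hit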). The following applies: HEK293 TRPC6, membrane potential dye fluorescence, at 10 µM, maximal acetylcholine added after compound; active compounds read high.
The target of test [12] is Short transient receptor potential channel 4 (Mus musculus) (UniProt Q9QUQ5). Kind of test: calcium flux activators in TRPC4/5HT1a cells, counter-screen for TRPC4 activator project, cell-based, second counter screen, HEK293 TRPC4/5HT1a, Fluo-4 (AID 434977;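 active = calcium signal rise above buffer-control mean plus 5 SD in both duplicates, and also a hit in the primary screen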;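 also: plate controls were assay buffer for no effect and maximal serotonin response for full effect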). The following applies: Fluo-4 calcium flux, at 10 µM; active compounds read high.
The nature of test [13]: calcium flux inhibitors in TRPC4/5HT1a cells, confirmation, counter-screen for TRPC4 inhibitor project, cell-based, second counter screen, HEK293 TRPC4/5HT1a, Fluo-4 (AID 434978;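 active = primary screen active whose calcium signal fell more than 3 SD beyond the full-serotonin control mean in both duplicate plates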;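 also: serotonin given first at submaximal then at maximal dose after compound preincubation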). The following applies: Fluo-4 calcium flux, at 10 µM, serotonin added to trigger calcium flux; active compounds read high.
Test [14] has as its system TRPC4 (mouse), co-expressed with 5HT1a in HEK293. Kind of test: calcium flux potentiators in TRPC4/5HT1a cells, confirmation, counter-screen for TRPC4 potentiator project, cell-based, second counter screen, HEK293 TRPC4/5HT1a, Fluo-4 (AID 434979;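 active = signal rise over 3 SD above mean of control wells given weak agonist, in both repeats and first screen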). The following applies: Fluo-4 calcium flux, at 10 µM, serotonin added at its EC20 dose; active compounds read high.
Test [15] in a line: calcium flux activation in mu-opioid HEK293 cells, confirmation, counter-screen for TRPC4 activator project, cell-based, HEK293 mu-opioid receptor line (AID 449723).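 Also: counter screen cells carry the mu-opioid receptor alone and lack TRPC4.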 The following applies: Fluo-4 calcium fluorescence, at 10 µM; active compounds read high.
Test [16] is described as follows: calcium flux enhancement in mu-opioid HEK293 cells, confirmation, counter-screen for TRPC4 allosteric potentiator project, cell-based, HEK293 mu-opioid receptor line (AID 449724;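 active = calcium signal rise more than 3 SD above the low-dose agonist control mean, in both duplicate plates and the primary screen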;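 also: HEK293 cells carrying mu-opioid receptor only with no TRPC4 channel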). The following applies: Fluo-4 calcium flux, at 10 µM, compound added before EC20 DAMGO stimulus; active compounds read high.
A short description of test [17]: thallium flux activation in parental CHO cells, counter-screen for KCNQ1 potentiator project (AID 493006;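 active = duplicate-averaged activation above buffer control mean plus 5 SD of those controls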;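 as to activation: fluorescence ratio of max minus min over baseline after K+ and Tl+ depolarization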). The following applies: parental CHO-K1 cells, FluxOR thallium flux, at 10 µM; active compounds read high.
The target of test [18] is Potassium voltage-gated channel subfamily KQT member 1 (Homo sapiens) (UniProt P51787). Kind of test: KCNQ1 potassium channel potentiators, confirmation, FluxOR thallium flux, CHO cells, duplicates (AID 493007;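 active = potentiation averaged over duplicate wells exceeding buffer-only control mean by more than 3 SD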;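 also: 0% = buffer-only wells and 100% = R-L3 activator control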). As to conditions: KCNQ1 cell line, FluxOR thallium flux fluorescence, at 10 µM; active compounds read high, % of reference activator effect, buffer zero.
For test [19], the target named is Potassium voltage-gated channel subfamily KQT member 2 (Rattus norvegicus) (UniProt O88943). The test can be described thus: rat KCNQ2 channel potentiation, selectivity assay for KCNQ1 potentiator project, KCNQ2-CHO-K1 cells (AID 493009;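 active = mean duplicate potentiation above the buffer control mean plus 5 SD of buffer wells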;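 also: assay conditions were tuned for KCNQ1 rather than KCNQ2 modulators; signal is max minus min fluorescence divided by baseline after thallium stimulus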). As to conditions: FluxOR thallium flux fluorescence, at 10 µM; active compounds read high, scaled: buffer 0, activator control 100.
The target in test [20] is Potassium voltage-gated channel subfamily KQT member 1 (Homo sapiens) (UniProt P51787). Kind of test: KCNQ1 channel current potentiators, confirmation, orthogonal assay for KCNQ1 potentiator project, IonWorks patch clamp, KCNQ1-CHO cells (AID 493184;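 active = current rise at least 3 SD above the untreated control mean in each of two repeat wells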). As to conditions: automated patch clamp current, at 10 µM; active compounds read high. Background: Patch clamp records ionic current or voltage across a cell membrane.

Chain of Short transient receptor potential channel 6 (Mus musculus) (Q61143 whole entry, looked up): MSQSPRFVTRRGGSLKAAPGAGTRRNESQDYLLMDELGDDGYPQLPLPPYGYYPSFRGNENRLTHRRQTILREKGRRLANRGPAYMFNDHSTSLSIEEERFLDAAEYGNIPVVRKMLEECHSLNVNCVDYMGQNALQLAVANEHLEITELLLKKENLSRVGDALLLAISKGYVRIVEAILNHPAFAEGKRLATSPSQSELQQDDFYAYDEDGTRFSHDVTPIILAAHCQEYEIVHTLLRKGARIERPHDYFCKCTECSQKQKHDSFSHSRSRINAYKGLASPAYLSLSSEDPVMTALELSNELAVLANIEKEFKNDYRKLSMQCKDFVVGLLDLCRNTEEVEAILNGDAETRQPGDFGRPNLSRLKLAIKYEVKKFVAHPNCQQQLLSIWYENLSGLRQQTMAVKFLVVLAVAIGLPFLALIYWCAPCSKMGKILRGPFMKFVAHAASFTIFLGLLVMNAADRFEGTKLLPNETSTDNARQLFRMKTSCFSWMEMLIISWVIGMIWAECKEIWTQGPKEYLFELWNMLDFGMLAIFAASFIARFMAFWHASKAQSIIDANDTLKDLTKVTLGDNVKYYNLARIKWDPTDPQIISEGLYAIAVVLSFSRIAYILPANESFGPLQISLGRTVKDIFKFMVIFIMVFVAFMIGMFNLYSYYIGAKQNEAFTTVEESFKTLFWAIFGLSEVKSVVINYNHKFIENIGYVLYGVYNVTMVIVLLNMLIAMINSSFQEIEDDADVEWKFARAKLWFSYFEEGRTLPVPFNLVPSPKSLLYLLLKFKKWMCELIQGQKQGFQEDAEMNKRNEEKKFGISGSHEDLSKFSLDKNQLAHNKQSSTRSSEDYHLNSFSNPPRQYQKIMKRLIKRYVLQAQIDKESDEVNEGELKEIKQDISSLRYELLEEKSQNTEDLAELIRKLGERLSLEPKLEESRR
Chain of Potassium voltage-gated channel subfamily KQT member 1 (Homo sapiens) (P51787 whole entry, looked up): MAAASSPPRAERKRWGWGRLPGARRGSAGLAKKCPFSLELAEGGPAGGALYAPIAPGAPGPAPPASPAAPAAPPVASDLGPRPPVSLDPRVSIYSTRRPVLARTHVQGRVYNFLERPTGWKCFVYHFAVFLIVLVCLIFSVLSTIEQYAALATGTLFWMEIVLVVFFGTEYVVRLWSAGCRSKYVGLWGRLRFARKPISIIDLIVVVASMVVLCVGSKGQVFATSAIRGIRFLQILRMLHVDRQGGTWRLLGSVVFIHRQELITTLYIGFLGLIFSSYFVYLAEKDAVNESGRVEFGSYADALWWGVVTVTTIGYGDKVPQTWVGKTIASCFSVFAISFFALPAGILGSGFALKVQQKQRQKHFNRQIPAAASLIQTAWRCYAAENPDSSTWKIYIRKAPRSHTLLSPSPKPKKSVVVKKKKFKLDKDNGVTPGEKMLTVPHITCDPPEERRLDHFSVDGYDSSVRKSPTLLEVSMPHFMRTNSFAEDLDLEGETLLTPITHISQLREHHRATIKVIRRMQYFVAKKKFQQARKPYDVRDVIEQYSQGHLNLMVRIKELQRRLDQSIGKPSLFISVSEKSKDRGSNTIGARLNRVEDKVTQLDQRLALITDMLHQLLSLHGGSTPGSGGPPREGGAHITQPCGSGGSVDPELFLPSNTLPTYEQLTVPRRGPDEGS
Chain of Short transient receptor potential channel 4 (Mus musculus) (Q9QUQ5 whole entry, looked up): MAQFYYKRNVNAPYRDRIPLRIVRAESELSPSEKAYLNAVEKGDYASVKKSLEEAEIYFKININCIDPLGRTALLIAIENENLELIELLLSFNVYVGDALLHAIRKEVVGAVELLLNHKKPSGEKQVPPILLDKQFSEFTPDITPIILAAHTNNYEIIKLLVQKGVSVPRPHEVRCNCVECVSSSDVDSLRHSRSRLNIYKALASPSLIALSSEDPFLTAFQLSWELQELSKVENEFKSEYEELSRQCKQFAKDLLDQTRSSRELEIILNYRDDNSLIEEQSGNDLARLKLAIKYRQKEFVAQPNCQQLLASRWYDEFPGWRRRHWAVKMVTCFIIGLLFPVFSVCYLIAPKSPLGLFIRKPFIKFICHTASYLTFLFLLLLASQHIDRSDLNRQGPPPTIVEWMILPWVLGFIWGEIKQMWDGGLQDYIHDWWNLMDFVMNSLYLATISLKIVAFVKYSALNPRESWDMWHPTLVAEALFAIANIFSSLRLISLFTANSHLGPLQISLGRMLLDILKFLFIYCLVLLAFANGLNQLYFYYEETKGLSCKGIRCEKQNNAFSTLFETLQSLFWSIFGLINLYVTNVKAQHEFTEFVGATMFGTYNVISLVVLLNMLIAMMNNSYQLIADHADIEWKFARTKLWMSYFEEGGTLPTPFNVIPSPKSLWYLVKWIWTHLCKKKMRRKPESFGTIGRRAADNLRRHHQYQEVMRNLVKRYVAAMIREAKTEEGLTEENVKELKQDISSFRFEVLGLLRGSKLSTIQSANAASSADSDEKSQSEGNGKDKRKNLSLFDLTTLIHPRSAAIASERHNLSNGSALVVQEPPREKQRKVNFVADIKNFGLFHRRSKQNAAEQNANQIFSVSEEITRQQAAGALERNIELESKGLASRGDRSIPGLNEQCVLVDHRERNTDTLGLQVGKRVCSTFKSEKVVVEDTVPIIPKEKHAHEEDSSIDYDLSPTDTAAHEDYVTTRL
Chain of Potassium voltage-gated channel subfamily KQT member 2 (Rattus norvegicus) (O88943 whole entry, looked up): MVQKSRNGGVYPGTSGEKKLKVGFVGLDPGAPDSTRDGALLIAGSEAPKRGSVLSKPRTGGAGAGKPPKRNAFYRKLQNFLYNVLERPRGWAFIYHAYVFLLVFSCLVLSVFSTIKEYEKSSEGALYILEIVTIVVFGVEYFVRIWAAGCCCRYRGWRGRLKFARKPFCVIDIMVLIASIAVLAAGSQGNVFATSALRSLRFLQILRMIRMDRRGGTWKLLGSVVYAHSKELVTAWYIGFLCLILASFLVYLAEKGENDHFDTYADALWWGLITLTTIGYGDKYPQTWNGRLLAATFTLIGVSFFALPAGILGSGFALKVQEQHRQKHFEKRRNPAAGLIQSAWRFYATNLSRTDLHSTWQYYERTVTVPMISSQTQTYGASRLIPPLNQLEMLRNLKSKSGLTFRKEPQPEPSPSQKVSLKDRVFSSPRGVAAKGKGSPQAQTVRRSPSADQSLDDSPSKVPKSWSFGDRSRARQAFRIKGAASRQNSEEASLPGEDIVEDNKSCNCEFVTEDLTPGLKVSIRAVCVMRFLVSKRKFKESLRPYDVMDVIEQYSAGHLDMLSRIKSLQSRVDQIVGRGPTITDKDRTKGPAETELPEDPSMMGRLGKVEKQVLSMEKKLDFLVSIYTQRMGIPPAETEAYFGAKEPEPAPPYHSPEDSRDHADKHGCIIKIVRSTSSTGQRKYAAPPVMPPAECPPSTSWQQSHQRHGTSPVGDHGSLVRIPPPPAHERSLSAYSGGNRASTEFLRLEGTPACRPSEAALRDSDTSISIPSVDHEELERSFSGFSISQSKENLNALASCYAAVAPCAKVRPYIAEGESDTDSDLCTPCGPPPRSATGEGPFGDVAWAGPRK

Turning to `COc1ccc(C(CNC(=O)C(C)c2ccc3cc(OC)ccc3c2)N(C)C)cc1` (stereo unspecified), the activation in [1] was 243% (active); in [2], 98% (active); in test [10], 63% (active); in [12], 8.72% (active). Moreover, the result in test [3], in test [4], in test [5], in [6], in [7] and in [8] was inactive. Besides, the compound was called inactive in test [9], in test [11], in test [13], in test [14], in test [15] and in test [16].
`CC(C)(C)c1ccc(C(=O)NC(=S)NNC(=O)c2cccs2)cc1`: the activation in [1] is 226% (active); in test [12], 199% (active); in test [15], 84.8% (active); in test [17], 136% (active). For the same compound, the outcome in [2], in test [3], in test [4], in [5], in test [6] and in test [7] was inactive. For the same compound, the result in [8], in test [9], in test [10], in test [11], in test [13] and in [14] was inactive. The outcome in test [16] and in [20] was inactive. Also, the values for the potentiation in test [18] and in [19] were 97% (active) and 188% (active), respectively.
For the compound `O=C1CC(O)(C(F)(F)F)Oc2c1ccc1ccccc21` (stereo unspecified), the activation in [1] is 216% (active); in [12], 119% (active); in test [15], 102% (active); in test [17], 222% (active). For the same compound, the result in test [2], in [3], in test [4], in test [5], in test [6] and in test [7] was inactive. Further, the result in test [8], in test [9], in test [10], in test [11], in test [13] and in test [14] was inactive. Besides, the result in [16] and in test [20] was inactive. Moreover, the potentiation in test [18] was 71.5% (active); in [19], 270% (active).
As for `CC(C)(C)C(=O)NC(=S)NNC(=O)c1ccc(-c2ccccc2)cc1`, the activation in test [1] is 257% (active); in test [2] it was 60% (active); in test [10], 35.5% (active); in test [12], 147% (active); in [15], 83.6% (active); in [17], 308% (active). For the same compound, the outcome in test [3], in [4], in [5], in [6], in test [7] and in [8] was inactive. Further, the call in test [9], in test [11], in test [13], in test [14], in [16] and in test [20] was inactive. Besides, the results for the potentiation in test [18] and in test [19] were 163% (active) and 430% (active), respectively.
As for `Cc1occc1C(=O)NNC(=S)NC(=O)COc1ccc(Cl)cc1Cl`, the activation in [1] was 108% (active); in test [12] it was 58.4% (active); in [15] it was 18.4% (active); in test [17] it was 256% (active). Further, the outcome in test [2], in test [3], in test [4], in test [5], in test [6] and in test [7] was inactive. For the same compound, the outcome in [8], in test [9], in test [10], in test [11], in test [13] and in test [14] was inactive. Besides, the result in test [16] and in test [20] was inactive. Also, the potentiation is 259% (active) in test [18] and 442% (active) in test [19].
As for `COc1cc(OC)cc(C(=O)NC(=S)NNC(=O)[C@H]2C[C@@H]2c2ccccc2)c1`, the activation is 162% (active) in test [1], 99% (active) in test [12] and 40.4% (active) in test [15]. Moreover, the outcome in [2], in test [3], in test [4], in test [5], in [6] and in [7] was inactive. The result in [8], in [9], in test [10], in test [11], in test [13] and in test [14] was inactive. The result in test [16], in test [17], in test [19] and in test [20] was inactive. For the same compound, the potentiation in test [18] was 37.5% (active).
